Experimental data published in PubChem BioAssay AID1159580 (chemical genetic matrix, 2015).
The campaign covered roughly 5,500 compounds. About 2,000 (36%) were called active. Not shown: some 18% with an inconclusive outcome. Cut-off read from the data, not from the text of the source: active = normalized growth mostly below about 0.91 (no sharp cut-off); inconclusive = no clear call, values can overlap the other calls; inactive = mostly above about 0.92. This is one part of the list.

Assay: chemical genetic growth profiling, strain panel (AID 1159580);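 note: tested at 20 µM; growth read once vehicle control cultures reached saturation at 30 °C; 1 = growth at the plate median or of vehicle wells; lower values mean less growth of the strain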
Details: S. cerevisiae deletion strains, growth OD

Measured: normalized growth

O=C(O)c1cc(=O)c2ccc(Cl)cc2[nH]1
inactive: locus YAL013W, strain DEP1, hits give low values 1.01 | locus YAL021C, strain ccr4, hits give low values 1 | locus YAL026C, strain drs2, hits give low values 1.03 | locus YAL030W, strain snc1, hits give low values 1.01 | locus YAL040C, strain CLN3, hits give low values 1.01 | locus YBL061C, strain skt5, hits give low values 1.02 | locus YBR009C, strain hhf1, hits give low values 1.01 | locus YBR021W, strain FUR4, hits give low values 1.01 | locus YBR023C, strain chs3, hits give low values 1.02 | locus YBR171W, strain sec66, hits give low values 1.03 | locus YBR229C, strain ROT2, hits give low values 1.02 | locus YBR231C, strain swc5, hits give low values 1.02 | locus YBR279W, strain paf1, hits give low values 1.01 | locus YCL011C, strain gbp2, hits give low values 1.02 | locus YCL016C, strain dcc1, hits give low values 1.04 | locus YCL029C, strain bik1, hits give low values 0.998 | locus YCL061C, strain MRC1 (second series), hits give low values 1.01 | locus YCL061C, strain MRC1, hits give low values 1.01 | locus YCL069W, strain vba3, hits give low values 1.01 | locus YCR088W, strain abp1, hits give low values 1.01 | locus YDL005C, strain med2, hits give low values 1.02 | locus YDL035C, strain GPR1, hits give low values 1.02 | locus YDL040C, strain nat1, hits give low values 1.01 | locus YDL074C, strain BRE1, hits give low values 1.06 | locus YDL101C, strain DUN1, hits give low values 1.01 | locus YDL134C, strain PPH21, hits give low values 1.01 | locus YDL185W, strain tfp1, hits give low values 0.988 | locus YDL192W, strain arf1, hits give low values 0.993 | locus YDR001C, strain nth1, hits give low values 1.01 | locus YDR069C, strain doa4, hits give low values 0.999 | locus YDR101C, strain arx1, hits give low values 0.999 | locus YDR137W, strain rgp1, hits give low values 1.01 | locus YDR150W, strain NUM1, hits give low values 1.01 | locus YDR159W, strain sac3, hits give low values 0.998 | locus YDR162C, strain NBP2, hits give low values 1.01 | locus YDR195W, strain ref2 1 | locus YDR297W, strain sur2, hits give low values 1.02 | locus YDR318W, strain mcm21, hits give low values 0.989 | locus YDR334W, strain swr1, hits give low values 1.01 | locus YDR335W, strain msn5, hits give low values 1.03 | locus YDR363W, strain ESC2, hits give low values 1.03 | locus YDR388W, hits give low values 0.999 | locus YDR392W, strain spt3, hits give low values 1.07 | locus YDR502C, strain sam2, hits give low values 1.01 | locus YEL003W, strain gim4, hits give low values 1.02 | locus YEL037C, strain rad23, hits give low values 1.02 | locus YEL061C, strain CIN8 (second series), hits give low values 1.01 | locus YEL061C, strain CIN8, hits give low values 1.01 | locus YER002W, strain NOP16, hits give low values 1.03 | locus YER015W, strain faa2, hits give low values 1.02 | locus YER016W, strain bim1, hits give low values 1.04 | locus YER110C, hits give low values 0.99 | locus YER111C, strain swi4, hits give low values 1.01 | locus YER155C, strain BEM2 (second series), hits give low values 1.02 | locus YER155C, strain BEM2, hits give low values 1.01 | locus YER167W, strain BCK2, hits give low values 0.995 | locus YFR010W, strain ubp6, hits give low values 0.986 | locus YGL078C, strain dbp3, hits give low values 1 | locus YGL086W, strain mad1, hits give low values 1 | locus YGL167C, strain pmr1, hits give low values 1.01 | locus YGL173C, strain kem1, hits give low values 1.02 | locus YGL227W, strain vid30, hits give low values 1.04 | locus YGL240W, strain doc1, hits give low values 1.01 | locus YGL248W, strain PDE1, hits give low values 1.03 | locus YGL253W, strain hxk2, hits give low values 1.02 | locus YGR078C, strain PAC10, hits give low values 1.03 | locus YGR135W, strain pre9, hits give low values 0.976 | locus YGR252W, strain gcn5, hits give low values 0.992 | locus YHR013C, strain ard1, hits give low values 1.04 | locus YHR027C, strain rpn1, hits give low values 0.994 | locus YHR030C, strain SLT2, hits give low values 1.01 | locus YHR079C, strain IRE1 (second series), hits give low values 0.99 | locus YHR094C, strain hxt1, hits give low values 0.992 | locus YHR129C, strain ARP1, hits give low values 1.02 | locus YHR142W, strain chs7, hits give low values 1.04 | locus YHR200W, strain rpn10, hits give low values 0.992 | locus YIL066C, strain RNR3, hits give low values 1.03 | locus YIL073C, strain SPO22, hits give low values 0.979 | locus YIL125W, strain kgd1, hits give low values 0.994 | locus YIR030C, strain dcg1, hits give low values 0.995 | locus YJL092W, strain hpr5, hits give low values 1.02 | locus YJL095W, strain BCK1 (second series), hits give low values 1.03 | locus YJL095W, strain BCK1, hits give low values 1.04 | locus YJL115W, strain asf1, hits give low values 1.01 | locus YJL129C, strain trk1, hits give low values 1.03 | locus YJL134W, strain LCB3, hits give low values 1.01 | locus YJL154C, strain vps35, hits give low values 1.01 | locus YJL164C, strain tpk1, hits give low values 1.01 | locus YJL166W, strain qcr8, hits give low values 1.02 | locus YJL168C, strain set2, hits give low values 0.992 | locus YJL187C, strain SWE1 (second series), hits give low values 1.04 | locus YJL187C, strain SWE1, hits give low values 1.02
